# Measured values published in the supplement of paper PMC10849652.
# Targets with a hit are over-represented here; the source holds about 7,900 in all. About 0.6% of all pairs of compound and target were hits.
# Target: AAGAB (UniProt Q6PD74)
# Experiment: log2 fold change, soluble protein after heating vs DMSO (PISA); higher = thermal stabilisation; K562 cells, 10 uM, 30 min; active = over 0.2 and 3.5 SD of the protein, either way, in both replicates (recomputed)
# Method in brief: (§1)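 K562 cells at 2×10^6 cells/mL were given 10 μM compound for 30 min. Aliquots then went through 3 min of heating across 48°C-58°C, were pooled, and were extracted in PBS with 0.5% NP-40 at 4°C, and the supernatant after 21,000xg for 90 min was quantified by TMTpro 16plex LC-MS/MS with channel sums equalised. Thermal stability relative to control samples, from duplicates, is given as log2 fold change.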
# Sequence of AAGAB (Q6PD74 whole entry, looked up): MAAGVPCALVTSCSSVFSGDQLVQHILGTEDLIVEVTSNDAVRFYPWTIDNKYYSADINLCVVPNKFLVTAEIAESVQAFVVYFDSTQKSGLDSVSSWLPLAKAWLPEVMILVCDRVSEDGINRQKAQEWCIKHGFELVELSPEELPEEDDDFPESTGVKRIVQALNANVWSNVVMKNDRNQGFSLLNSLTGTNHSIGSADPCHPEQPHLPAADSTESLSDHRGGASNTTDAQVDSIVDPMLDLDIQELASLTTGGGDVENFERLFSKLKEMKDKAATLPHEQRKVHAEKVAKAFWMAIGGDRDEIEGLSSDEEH
row,Compound,log2 fold change
1,CCN(CC)Cc1ccc2cc(COC(=O)Nc3ccc(C(=O)NO)cc3)ccc2c1 [givinostat],-0.004 (inactive)
2,NCC(=O)Nc1ccc(-n2nc(C(F)(F)F)cc2-c2ccc3c(ccc4ccccc43)c2)cc1,-0.011 (inactive)
3,CO[C@H]1C[C@@H]2CC[C@@H](C)[C@@](O)(O2)C(=O)C(=O)N2CCCC[C@H]2C(=O)O[C@H]([C@H](C)C[C@@H]2CC[C@H](n3cnnn3)[C@H](OC)C2)CC(=O)[C@H](C)/C=C(\C)[C@@H](O)[C@@H](OC)C(=O)[C@H](C)C[C@H](C)/C=C/C=C/C=C/1C [zotarolimus],-0.093 (inactive)
4,CC[C@@H]1C(=O)N(C)c2cnc(Nc3ccc(C(=O)N[C@H]4CC[C@H](N5CCN(CC6CC6)CC5)CC4)cc3OC)nc2N1C(C)C [volasertib],-0.551 (active)
5,Cc1ccc(C(=O)N(CCCN)[C@@H](c2nc3cc(Cl)ccc3c(=O)n2Cc2ccccc2)C(C)C)cc1 [ispinesib],-0.017 (inactive)
6,CN1CC[C@H](c2c(O)cc(O)c3c(=O)cc(-c4ccccc4Cl)oc23)[C@H](O)C1 [alvocidib],0.008 (inactive)
7,C[C@@H](N)c1ccc(C(=O)Nc2ccnc3[nH]ccc23)cc1,0.084 (inactive)
8,Fc1ccc(Cl)cc1-c1nc(Nc2ccncc2)c2nccnc2n1,0.079 (inactive)
9,CS(=O)(=O)CCNCc1ccc(-c2ccc3ncnc(Nc4ccc(OCc5cccc(F)c5)c(Cl)c4)c3c2)o1 [lapatinib],-0.038 (inactive)
10,Cc1nc(Nc2n[nH]c3c2CN(C(=O)N[C@H](CN(C)C)c2ccccc2)C3(C)C)c2sccc2n1,-0.109 (inactive)
11,Cn1cncc1[C@@](N)(c1ccc(Cl)cc1)c1ccc2c(c1)c(-c1cccc(Cl)c1)cc(=O)n2C [tipifarnib],-0.031 (inactive)
12,CCCS(=O)(=O)Nc1ccc(F)c(C(=O)c2c[nH]c3ncc(Cl)cc23)c1F,0.144 (inactive)
13,COc1cc2ncnc(Nc3ccc(F)c(Cl)c3)c2cc1OCCCN1CCOCC1 [gefitinib],-0.027 (inactive)
14,Cc1ccc(-n2nc(C(C)(C)C)cc2NC(=O)Nc2ccc(OCCN3CCOCC3)c3ccccc23)cc1 [doramapimod],0.017 (inactive)
15,O=C(O)c1ccc2c(c1)nc(Nc1cccc(Cl)c1)c1ccncc12 [silmitasertib],0.071 (inactive)
16,CC(C)c1cnn2c(NCc3ccccc3)cc(NCCCCCCN)nc12,-0.099 (inactive)

row,Compound,log2 fold change
1,O=C1NC(=NCc2cccs2)S/C1=C\c1ccc2ncccc2c1,-0.059 (inactive)
2,CN1CCN(c2nc(C3=C(c4c[nH]c5ccccc45)C(=O)NC3=O)c3ccccc3n2)CC1 [sotrastaurin],0.007 (inactive)
3,O=C(Nc1nc2ccccc2n1CCN1CCOCC1)c1cccc([N+](=O)[O-])c1 [IRAK-1-4 Inhibitor I],-0.016 (inactive)
4,CN1CCC(CNc2ccc3ncc(-c4cccc(OC(F)(F)F)c4)n3n2)CC1,-0.228 (inactive)
5,C[C@H](Nc1ncnc2nc[nH]c12)c1cc2cccc(Cl)c2c(=O)n1-c1ccccc1 [duvelisib],-0.1 (inactive)
6,Cc1ccc(Sc2cncc3sc(C(N)=O)cc23)cc1,-0.012 (inactive)
7,Cc1cccc(-c2[nH]c(C(C)(C)C)nc2-c2ccc3nccnc3c2)n1,-0.036 (inactive)
8,COc1cccc2cc(-c3nc([C@H]4CC[C@H](C(=O)O)CC4)n4ncnc(N)c34)[nH]c12,-0.045 (inactive)
9,COc1cc2nc(-c3cc(F)ccc3O)nc(N[C@@H]3CNC[C@H]3C(C)(C)O)c2cc1OC,-0.064 (inactive)
10,CCCCN(Cc1ccc(C(=O)NO)cc1)C(=O)Nc1ccccc1 [Nexturastat A],0.109 (inactive)
11,CC(C)C[C@@H](C=O)NC(=O)[C@H](CC(C)C)NC(=O)[C@H](CC(C)C)NC(=O)OCc1ccccc1,0 (inactive)
12,CN(CCOc1ccc(C[C@@H]2SC(=O)NC2=O)cc1)c1ccccn1 (racemic) [rosiglitazone],0.029 (inactive)
13,O=C1NC(=O)/C(=C\c2ccc3nccnc3c2)S1,0.027 (inactive)
14,CCn1c(C(=O)N(C2CC2)C2CC2)cc2c3c(ncn3C)c(Nc3cc(C)n(C)n3)nc21,0.073 (inactive)
15,Cc1cccc(CC(=O)N2CCc3c2ccc(-c2cn(C)c4ncnc(N)c24)c3F)n1,0.016 (inactive)

# Target: AAK1 (UniProt A0A096LP25)
# Experiment: as above
# Method in brief: as §1
row,Compound,log2 fold change
1,CCN(CC)Cc1ccc2cc(COC(=O)Nc3ccc(C(=O)NO)cc3)ccc2c1 [givinostat],0.056 (inactive)
2,NCC(=O)Nc1ccc(-n2nc(C(F)(F)F)cc2-c2ccc3c(ccc4ccccc43)c2)cc1,-0.085 (inactive)
3,CO[C@H]1C[C@@H]2CC[C@@H](C)[C@@](O)(O2)C(=O)C(=O)N2CCCC[C@H]2C(=O)O[C@H]([C@H](C)C[C@@H]2CC[C@H](n3cnnn3)[C@H](OC)C2)CC(=O)[C@H](C)/C=C(\C)[C@@H](O)[C@@H](OC)C(=O)[C@H](C)C[C@H](C)/C=C/C=C/C=C/1C [zotarolimus],-0.095 (inactive)
4,Cc1ccc(C(=O)N(CCCN)[C@@H](c2nc3cc(Cl)ccc3c(=O)n2Cc2ccccc2)C(C)C)cc1 [ispinesib],0.011 (inactive)
5,CN1CC[C@H](c2c(O)cc(O)c3c(=O)cc(-c4ccccc4Cl)oc23)[C@H](O)C1 [alvocidib],-0.009 (inactive)
6,C[C@@H](N)c1ccc(C(=O)Nc2ccnc3[nH]ccc23)cc1,0.365 (inactive)
7,Fc1ccc(Cl)cc1-c1nc(Nc2ccncc2)c2nccnc2n1,-0.027 (inactive)
8,Cc1nc(Nc2n[nH]c3c2CN(C(=O)N[C@H](CN(C)C)c2ccccc2)C3(C)C)c2sccc2n1,0.104 (inactive)
9,COc1cc2ncnc(Nc3ccc(F)c(Cl)c3)c2cc1OCCCN1CCOCC1 [gefitinib],-0.049 (inactive)
10,Cc1ccc(-n2nc(C(C)(C)C)cc2NC(=O)Nc2ccc(OCCN3CCOCC3)c3ccccc23)cc1 [doramapimod],-0.013 (inactive)
11,O=C(O)c1ccc2c(c1)nc(Nc1cccc(Cl)c1)c1ccncc12 [silmitasertib],-0.072 (inactive)
12,CC(C)c1cnn2c(NCc3ccccc3)cc(NCCCCCCN)nc12,-0.145 (inactive)
13,O=C1NC(=NCc2cccs2)S/C1=C\c1ccc2ncccc2c1,0.234 (inactive)
14,CN1CCN(c2nc(C3=C(c4c[nH]c5ccccc45)C(=O)NC3=O)c3ccccc3n2)CC1 [sotrastaurin],-0.005 (inactive)
15,O=C(Nc1nc2ccccc2n1CCN1CCOCC1)c1cccc([N+](=O)[O-])c1 [IRAK-1-4 Inhibitor I],-0.063 (inactive)
16,CN1CCC(CNc2ccc3ncc(-c4cccc(OC(F)(F)F)c4)n3n2)CC1,0.332 (inactive)
17,C[C@H](Nc1ncnc2nc[nH]c12)c1cc2cccc(Cl)c2c(=O)n1-c1ccccc1 [duvelisib],0.007 (inactive)
18,Cc1cccc(-c2[nH]c(C(C)(C)C)nc2-c2ccc3nccnc3c2)n1,0 (inactive)
19,COc1cccc2cc(-c3nc([C@H]4CC[C@H](C(=O)O)CC4)n4ncnc(N)c34)[nH]c12,0.129 (inactive)
20,CCCCN(Cc1ccc(C(=O)NO)cc1)C(=O)Nc1ccccc1 [Nexturastat A],0.068 (inactive)
21,CC(C)C[C@@H](C=O)NC(=O)[C@H](CC(C)C)NC(=O)[C@H](CC(C)C)NC(=O)OCc1ccccc1,0.065 (inactive)
22,CN(CCOc1ccc(C[C@@H]2SC(=O)NC2=O)cc1)c1ccccn1 (racemic) [rosiglitazone],0.107 (inactive)
23,O=C1NC(=O)/C(=C\c2ccc3nccnc3c2)S1,0.107 (inactive)
24,CCn1c(C(=O)N(C2CC2)C2CC2)cc2c3c(ncn3C)c(Nc3cc(C)n(C)n3)nc21,-0.041 (inactive)
25,Cc1cccc(CC(=O)N2CCc3c2ccc(-c2cn(C)c4ncnc(N)c24)c3F)n1,-0.017 (inactive)
